Experiment [1] is described as follows: binders of probe aFSTL3 on microarray, primary screen, stem cell growth factor project, biochemical, small-molecule microarray, fluorescence 635/667 (AID 1064).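 Also: measures binding of the biotinylated anti-FSTL3 antibody to printed compounds.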 The note with it: higher = more signal.
Experiment [2] is described as follows: binders from COS7 lysate, DM2A8 probe, primary screen, torsin A project, cell lysate, small-molecule microarray, fluorescence 635/667 (AID 1065). The following applies: higher = more signal, COS7 lysate expressing mutant human TOR1A.
A short description of experiment [3]: binders of probe aFGF2 on microarray, primary screen, stem cell growth factor project, biochemical, small-molecule microarray, fluorescence 635/667 (AID 1067).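 Also: measures binding of biotinylated aFGF2 protein to printed compounds on slides; z-score merges feature fluorescence and signal-to-noise across triplicate slides.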 The note with it: higher = more signal.
Experiment [4] is described as follows: binders of probe aFGF10 on microarray, primary screen, stem cell growth factor project, biochemical, small-molecule microarray, fluorescence 635/667 (AID 1071).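 Also: score merges 667 nm spot intensity and signal to noise from triplicate slides.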 The note with it: higher = more signal.
Experiment [5] concerns the target Neurogenic locus notch homolog protein 2 (Homo sapiens) (UniProt Q04721). Put plainly: Notch2 binders on small-molecule microarrays, primary screen, biochemical, small-molecule microarray, 635 nm fluorescence, stem cell growth factors (AID 1073). The following applies: Notch2 binding, higher = more signal.
In experiment [6] the target is Pro-neuregulin-1, membrane-bound isoform (Homo sapiens) (UniProt Q02297). Kind of experiment: NRG1 binders on small-molecule microarrays, primary screen, psychiatric disease protein project, biochemical, small-molecule microarray, fluorescence 635/667 (AID 1075).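 Also: score combines 667 nm spot fluorescence with signal to noise.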 The following applies: NRG1 binding, 635 nm fluorescence, higher = more signal.
In experiment [7] the test system is Neuregulin-1 EGF-like domain. Put plainly: binders of neuregulin-1 EGF-like domain, primary screen, biochemical, small-molecule microarray, 635 nm fluorescence (AID 1081).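 Also: binding of the protein to compounds printed on small-molecule microarray slides.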 The following applies: small-molecule microarray binding, higher = more signal.
Experiment [8] is described as follows: FRG1 promoter luciferase signal modulators, primary screen, FRG1 inhibition for FSHD, cell-based, C2C12 myotubes, firefly/Renilla luciferase, luminescence (AID 1084). The note with it: higher = more signal, called active from +8 up or from −8 down.
Experiment [9] is described as follows: binders of probe aFST on microarray, primary screen, stem cell growth factor project, biochemical, small-molecule microarray, fluorescence 635/667 (AID 1086).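 Also: score merges 667 nm fluorescence with signal-to-noise of each printed compound spot.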 The note with it: higher = more signal.
Experiment [10] is described as follows: binders of probe aHhip on microarray, primary screen, stem cell growth factor project, biochemical, small-molecule microarray, fluorescence 635/667 (AID 1087).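 Also: score merges spot fluorescence at 667nm with spot signal to noise ratio.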 The following applies: higher = more signal.
For experiment [11], the system named is PRMT1 (protein arginine N-methyltransferase 1). Put plainly: PRMT1 binders on small-molecule microarrays, primary screen, biochemical, small-molecule microarray, 635 nm fluorescence (AID 1088).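 Also: binding of Prmt1 protein to compounds spotted on small-molecule microarray slides.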 The note with it: small-molecule microarray binding, higher = more signal.
Experiment [12] is described as follows: yeast growth modulation, basal conditions, primary screen, YJM789 clinical isolate, OD600, 24 h (AID 1089).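 Also: growth of clinical yeast isolate S. cerevisiae YJM 789 seeded 1000 cells per well; test concentration not given here.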 The following applies: S. cerevisiae YJM789 growth, higher = more signal, called active from +8 up or from −8 down.
Experiment [13] can be described thus: fission yeast growth modulation, primary screen, strain 972, OD600, 24 h, no modulator (AID 1090).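 Also: basal condition with compound alone and no growth modifier present; test concentration not given here.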 The following applies: S. pombe 972 growth, higher = more signal, called active from +8 up or from −8 down.
The nature of experiment [14]: S. cerevisiae growth modulation with rapamycin, primary screen, strain BY4716, OD600, 96 h (AID 1091). Also: test concentration not given here. The following applies: higher = more signal, called active from +8 up or from −8 down.
Experiment [15] deals with Torsin-1A-interacting protein 2 (Homo sapiens) (UniProt Q8NFQ8). Put plainly: LULL1 binders on small-molecule microarray, primary screen, cell lysate, human LULL1 lysate, 635/667 nm fluorescence (AID 1092).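 Also: score merges per-feature 667 nm fluorescence with signal-to-noise.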 The note with it: hLULL1 lysate binding, 635 nm fluorescence, higher = more signal.
Experiment [16] can be described thus: E. coli growth modulation, two-sided OD650, primary screen, E. coli filamentation project, strain DRC41, 24 h (AID 1093).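 Also: MC1000 strain lacking acrAB efflux and sulA so SOS filamentation is blocked; test concentration not given here.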 The note with it: OD650, 24 h, higher = more signal, called active from +8 up or from −8 down.
The nature of experiment [17]: small-molecule microarray binders of probe aLefty2, primary screen, biochemical, biotinylated probe, 635/667 nm fluorescence (AID 1094).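 Also: score merges spot fluorescence near 667 nm with spot signal-to-noise ratio.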 The note with it: higher = more signal.
Experiment [18] relates to Noggin (protein binding on small-molecule microarray). Kind of experiment: Noggin binders on small-molecule microarray, primary screen, biochemical, 635/667 nm fluorescence (AID 1095).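 Also: score merges 667 nm feature fluorescence with signal to noise over triplicate slides.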 The following applies: 635 nm fluorescence, higher = more signal.
The target of experiment [19] is Neurogenic locus notch homolog protein 3 (Homo sapiens) (UniProt Q9UM47). Put plainly: NOTCH3 binders on small-molecule microarray, primary screen, biochemical, 635/667 nm fluorescence (AID 1096). The note with it: NOTCH3 binding, 635 nm fluorescence, higher = more signal.
Experiment [20] is described as follows: small-molecule microarray binders of probe aEGFR, primary screen, biochemical, biotinylated probe, 635/667 nm fluorescence (AID 1097).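 Also: probe is a biotinylated anti-EGFR antibody binding compounds printed on slides; score combines fluorescence near 667 nm and signal to noise of each spot.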 The following applies: higher = more signal.

Active and inactive are the calls of the source.

Sequence of Neurogenic locus notch homolog protein 3 (Homo sapiens) (Q9UM47 whole entry, looked up): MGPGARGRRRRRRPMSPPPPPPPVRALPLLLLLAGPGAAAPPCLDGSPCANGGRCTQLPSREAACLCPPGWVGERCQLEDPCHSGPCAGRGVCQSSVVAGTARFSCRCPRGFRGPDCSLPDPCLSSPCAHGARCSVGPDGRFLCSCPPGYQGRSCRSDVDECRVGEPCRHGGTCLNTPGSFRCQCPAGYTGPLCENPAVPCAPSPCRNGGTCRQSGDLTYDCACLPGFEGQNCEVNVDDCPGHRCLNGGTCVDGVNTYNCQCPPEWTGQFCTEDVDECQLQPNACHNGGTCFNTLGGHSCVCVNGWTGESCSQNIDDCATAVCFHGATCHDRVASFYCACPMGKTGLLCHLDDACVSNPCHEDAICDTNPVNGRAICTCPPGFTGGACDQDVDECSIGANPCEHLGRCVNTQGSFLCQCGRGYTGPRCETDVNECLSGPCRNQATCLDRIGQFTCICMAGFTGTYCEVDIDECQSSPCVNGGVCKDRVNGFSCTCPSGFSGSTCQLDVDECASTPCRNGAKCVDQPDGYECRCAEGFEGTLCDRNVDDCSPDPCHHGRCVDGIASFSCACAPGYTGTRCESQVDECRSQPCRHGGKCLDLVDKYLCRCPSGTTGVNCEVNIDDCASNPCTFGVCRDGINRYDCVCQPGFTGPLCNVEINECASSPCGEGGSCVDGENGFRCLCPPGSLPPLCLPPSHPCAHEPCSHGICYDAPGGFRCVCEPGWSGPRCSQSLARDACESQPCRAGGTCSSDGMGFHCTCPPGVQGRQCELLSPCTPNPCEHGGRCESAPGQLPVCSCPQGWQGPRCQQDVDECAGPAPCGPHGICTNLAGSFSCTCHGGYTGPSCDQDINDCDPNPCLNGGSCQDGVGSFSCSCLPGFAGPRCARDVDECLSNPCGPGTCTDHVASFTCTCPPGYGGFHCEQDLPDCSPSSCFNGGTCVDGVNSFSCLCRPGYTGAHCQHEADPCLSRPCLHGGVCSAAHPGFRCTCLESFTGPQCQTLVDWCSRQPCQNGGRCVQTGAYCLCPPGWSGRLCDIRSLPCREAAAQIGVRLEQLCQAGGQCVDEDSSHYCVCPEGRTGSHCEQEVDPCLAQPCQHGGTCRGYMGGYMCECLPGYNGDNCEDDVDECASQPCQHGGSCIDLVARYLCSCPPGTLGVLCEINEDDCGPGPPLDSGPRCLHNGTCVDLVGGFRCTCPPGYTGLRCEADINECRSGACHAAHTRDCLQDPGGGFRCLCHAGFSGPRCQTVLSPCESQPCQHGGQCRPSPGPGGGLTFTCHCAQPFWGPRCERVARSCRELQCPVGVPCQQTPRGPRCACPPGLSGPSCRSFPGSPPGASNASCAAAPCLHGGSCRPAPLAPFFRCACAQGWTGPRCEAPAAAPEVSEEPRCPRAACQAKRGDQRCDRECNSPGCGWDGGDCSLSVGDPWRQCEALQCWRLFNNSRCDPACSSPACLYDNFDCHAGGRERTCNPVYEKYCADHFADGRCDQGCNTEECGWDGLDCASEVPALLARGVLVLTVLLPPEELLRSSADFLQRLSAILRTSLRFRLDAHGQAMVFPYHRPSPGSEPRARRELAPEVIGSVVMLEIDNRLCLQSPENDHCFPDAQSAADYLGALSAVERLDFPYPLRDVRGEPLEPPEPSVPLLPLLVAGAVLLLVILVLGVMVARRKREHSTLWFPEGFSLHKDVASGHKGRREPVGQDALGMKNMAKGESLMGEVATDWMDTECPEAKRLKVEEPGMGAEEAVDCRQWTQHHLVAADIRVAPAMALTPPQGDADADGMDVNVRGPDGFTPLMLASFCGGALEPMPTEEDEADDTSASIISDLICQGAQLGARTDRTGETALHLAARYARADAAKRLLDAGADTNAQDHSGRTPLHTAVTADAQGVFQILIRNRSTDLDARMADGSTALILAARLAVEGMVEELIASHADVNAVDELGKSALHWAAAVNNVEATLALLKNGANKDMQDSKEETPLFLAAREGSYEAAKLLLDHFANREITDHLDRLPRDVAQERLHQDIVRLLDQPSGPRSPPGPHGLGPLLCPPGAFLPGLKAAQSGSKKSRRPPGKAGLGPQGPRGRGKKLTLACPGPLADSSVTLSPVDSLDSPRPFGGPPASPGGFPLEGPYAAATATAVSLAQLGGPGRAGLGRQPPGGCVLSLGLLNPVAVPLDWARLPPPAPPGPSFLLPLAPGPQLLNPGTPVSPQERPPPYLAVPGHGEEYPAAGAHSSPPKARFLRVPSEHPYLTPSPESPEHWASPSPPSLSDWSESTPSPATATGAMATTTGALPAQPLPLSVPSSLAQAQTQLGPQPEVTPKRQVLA
Sequence of Torsin-1A-interacting protein 2 (Homo sapiens) (Q8NFQ8 whole entry, looked up): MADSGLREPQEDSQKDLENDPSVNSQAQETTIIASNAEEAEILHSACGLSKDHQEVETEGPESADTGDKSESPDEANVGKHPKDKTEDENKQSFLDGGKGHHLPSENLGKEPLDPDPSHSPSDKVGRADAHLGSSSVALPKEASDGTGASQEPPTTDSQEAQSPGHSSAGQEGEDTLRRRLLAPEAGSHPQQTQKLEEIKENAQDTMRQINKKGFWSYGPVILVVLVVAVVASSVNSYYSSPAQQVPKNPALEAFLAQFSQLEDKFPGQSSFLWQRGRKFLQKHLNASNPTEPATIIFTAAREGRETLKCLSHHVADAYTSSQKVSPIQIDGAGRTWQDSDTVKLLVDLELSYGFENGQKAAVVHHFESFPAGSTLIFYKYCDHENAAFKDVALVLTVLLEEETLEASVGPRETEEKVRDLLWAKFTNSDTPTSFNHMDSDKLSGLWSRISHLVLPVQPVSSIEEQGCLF
Sequence of Pro-neuregulin-1, membrane-bound isoform (Homo sapiens) (Q02297 whole entry, looked up, the tested form may be a part, canonical isoform): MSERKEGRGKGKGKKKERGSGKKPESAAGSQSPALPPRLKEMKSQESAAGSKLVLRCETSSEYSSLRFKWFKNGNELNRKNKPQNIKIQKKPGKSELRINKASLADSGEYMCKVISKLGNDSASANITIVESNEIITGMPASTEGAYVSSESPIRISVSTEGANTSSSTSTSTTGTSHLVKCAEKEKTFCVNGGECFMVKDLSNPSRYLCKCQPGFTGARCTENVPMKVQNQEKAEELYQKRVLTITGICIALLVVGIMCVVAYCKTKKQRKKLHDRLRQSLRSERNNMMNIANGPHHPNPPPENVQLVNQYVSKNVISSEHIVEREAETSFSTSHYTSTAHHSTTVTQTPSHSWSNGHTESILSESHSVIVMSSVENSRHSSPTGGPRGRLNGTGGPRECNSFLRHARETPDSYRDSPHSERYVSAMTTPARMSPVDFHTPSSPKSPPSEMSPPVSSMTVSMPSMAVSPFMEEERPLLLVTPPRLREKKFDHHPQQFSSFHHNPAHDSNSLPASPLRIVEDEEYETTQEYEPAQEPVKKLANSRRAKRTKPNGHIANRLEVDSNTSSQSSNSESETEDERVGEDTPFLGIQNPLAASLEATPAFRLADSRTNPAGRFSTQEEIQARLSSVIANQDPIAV

For `CC(C)CCC[C@@H](C)[C@H]1CC[C@@]2(C)C3=C(CC[C@]12C)[C@@]1(C)CC[C@H](OC(=O)CCl)C(C)(C)C1CC3` (stereo not given in full), the composite z-score in experiment [1] is -0.503; in experiment [2] it was 0.331; in [3], -0.0787; in [4], 0.422; in experiment [5], 0.753; in [6], 0.0429. In addition, the composite z-score in experiment [7] is 0.59; in experiment [9] it was 0.104; in [10], -0.0237; in experiment [11], -0.132; in experiment [15] it was 0.424; in experiment [17] it was -0.145. Further, the results for the composite z-score in [18], in experiment [19] and in experiment [20] were 0.44, 0.847 and 0.0143, respectively. Further, the z-score is -0.0513 (inactive) in experiment [8]; -0.0688 (inactive) in experiment [12]; -0.178 (inactive) in experiment [13]; -0.208 (inactive) in experiment [14]; 3.26 (inactive) in experiment [16].
As to `O=C1O[C@@H](c2ccccc2)[C@@H](c2ccccc2)N2[C@@H](c3ccc(OCCO)cc3)[C@]3(C(=O)Nc4ccc(C#CC5(O)CCCCCC5)cc43)[C@@H](C(=O)NC[C@H](O)c3ccccc3)[C@H]12`, the composite z-score is 0.0882 in experiment [1]; 1 in experiment [2]; -0.0258 in [3]; 1.06 in experiment [4]; 1.42 in [5]; 1.43 in [6]. Further, the composite z-score is 1.26 in experiment [7]; 0.934 in experiment [9]; -0.191 in [10]; 1.55 in experiment [11]; 2.3 in [15]; 0.0844 in experiment [17]. For the same compound, the composite z-score in experiment [18] is 0.982; in [19], 1.04; in experiment [20], -0.0332. Moreover, the z-score in [8] was -0.222 (inactive); in experiment [12] it was 1.24 (inactive); in experiment [13], 1.21 (inactive); in [14], 5.49 (inactive); in experiment [16] it was 3.13 (inactive).
As to `C=C(/C(=C/C[C@H](OC(C)=O)c1cccc(OCCO)c1)c1cc(C(=O)OC)ccc1OC)C(C)C`, the composite z-score is 0.037 in experiment [1]; 0.0106 in [2]; -0.128 in experiment [3]; 0.437 in [4]; -1.02 in experiment [5]; 1.04 in experiment [6]. In addition, the composite z-score in experiment [7] is 0.274; in experiment [9], -0.24; in experiment [10], 0.0623; in experiment [11], 0.359; in experiment [15], 0.41; in experiment [17], -0.189. The composite z-score in experiment [18] was -0.0168; in experiment [19], -0.609; in experiment [20] it was -0.191. The z-score is -0.698 (inactive) in [8]; 0.0359 (inactive) in [12]; -1.37 (inactive) in [13]; -0.954 (inactive) in experiment [14]; 1.73 (inactive) in [16].
With `COCCOC(=O)N1C(=O)[C@@]2(c3cc(C#CCCO)ccc31)[C@H](c1ccccc1OCCO)N1[C@H](c3ccccc3)[C@H](c3ccccc3)OC(=O)[C@H]1[C@@H]2C(=O)NC[C@H](O)c1ccccc1`, the composite z-score in [1] was -0.138; in [2] it was 2.15; in [3] it was -0.105; in experiment [4] it was 0.365; in [5] it was 0.3; in experiment [6], 1.12. The composite z-score was 1.06 in experiment [7]; 0.555 in experiment [9]; 0.0623 in experiment [10]; 1.56 in experiment [11]; 1.29 in experiment [15]; -0.0898 in experiment [17]. Besides, the composite z-score stood at 1.71 in experiment [18], 0.99 in [19] and 0.0533 in experiment [20]. The z-score in experiment [8] was -2.36 (inactive); in experiment [12] it was -0.524 (inactive); in experiment [13], -1.14 (inactive); in experiment [14], 2.23 (inactive); in experiment [16], 3.51 (inactive).
Consider `[N-]=[N+]=NCc1ccccc1C[C@@]1(C(=O)NCc2ccccc2)N=C(c2ccc(OCCCO)cc2)O[C@@H]1c1ccccc1`, for which the composite z-score was determined as 1.16 in experiment [1]; 0.997 in experiment [2]; 0.0336 in experiment [3]; 0.422 in experiment [4]; 0.853 in [5]; 0.457 in [6]. Further, the composite z-score in [7] was 0.856; in experiment [9], 0.551; in experiment [10], -0.191; in experiment [11], 0.475; in experiment [15], 1.82; in experiment [17] it was 0.247. For the same compound, the results for the composite z-score in [18], in [19] and in [20] were -0.41, -0.0209 and 0.0139, respectively. The z-score was -3.28 (inactive) in experiment [8]; 1.06 (inactive) in experiment [12]; 0.393 (inactive) in experiment [13]; 32.7 (active) in [14]; 2.1 (inactive) in experiment [16].

Values taken from PubChem BioAssay.
